Tests used:
Test in all cases: DAPPL (digital affinity profiling via proximity ligation, sequencing); 10 mM Tris-HCl pH 7.5, 50 mM NaCl, 1 mM DTT, 4% glycerol, room temperature, 30 min; GST-TFs on glutathione beads, 16-mer random dsDNA library, 0.1% formaldehyde crosslink after washing; high values mean tight binding
FLI1 = biological target: T1, FLI1 (Homo sapiens, UniProt Q01543 1-452); conditions: protein: recombinant; tags: N-terminal GST; dsDNA, one strand shown
T1 sequence: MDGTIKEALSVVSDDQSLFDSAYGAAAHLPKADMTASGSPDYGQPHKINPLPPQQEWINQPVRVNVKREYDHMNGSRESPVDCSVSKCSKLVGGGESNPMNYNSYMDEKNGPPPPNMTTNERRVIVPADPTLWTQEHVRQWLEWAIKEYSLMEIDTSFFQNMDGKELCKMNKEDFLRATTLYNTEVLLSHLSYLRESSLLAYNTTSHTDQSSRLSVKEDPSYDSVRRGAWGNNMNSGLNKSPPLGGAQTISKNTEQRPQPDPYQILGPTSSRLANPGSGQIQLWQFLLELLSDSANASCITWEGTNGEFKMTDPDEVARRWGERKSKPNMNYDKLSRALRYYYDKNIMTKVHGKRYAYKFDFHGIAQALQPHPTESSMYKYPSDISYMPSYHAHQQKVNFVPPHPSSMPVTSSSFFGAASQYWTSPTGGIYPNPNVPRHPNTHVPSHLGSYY
In short: (§1)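 A tag-only sample was pooled with DNA-barcoded human transcription factors that had been expressed in yeast as GST fusions and captured on glutathione beads. The pools were incubated for 30 min at room temperature with 200 nmole of a random double-stranded 16-mer DNA library in Tris/NaCl/DTT/glycerol buffer, then washed, crosslinked with 0.1% formaldehyde, proximity-ligated (BsaI/T4 ligase, 1 h, 37 °C), PCR-amplified and sequenced on an Illumina NextSeq500. Binding signal is each hexamer's read frequency for a factor divided by its frequency for the tag-only sample.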

ELK1 = biological target: T2, ELK1 (Homo sapiens, UniProt P19419 1-428); conditions: protein: recombinant; tags: N-terminal GST; dsDNA, one strand shown
T2 sequence: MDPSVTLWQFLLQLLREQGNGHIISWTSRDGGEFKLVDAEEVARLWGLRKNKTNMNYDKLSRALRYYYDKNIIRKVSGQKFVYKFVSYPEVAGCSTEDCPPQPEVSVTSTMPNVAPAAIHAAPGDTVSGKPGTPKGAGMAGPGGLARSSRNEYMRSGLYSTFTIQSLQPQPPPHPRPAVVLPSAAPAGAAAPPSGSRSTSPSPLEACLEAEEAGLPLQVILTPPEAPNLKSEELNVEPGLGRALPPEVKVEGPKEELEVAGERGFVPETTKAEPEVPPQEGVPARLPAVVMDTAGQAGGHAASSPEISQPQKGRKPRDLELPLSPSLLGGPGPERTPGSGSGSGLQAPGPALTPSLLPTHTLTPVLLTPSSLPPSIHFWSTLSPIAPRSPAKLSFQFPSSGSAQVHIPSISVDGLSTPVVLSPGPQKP
In short: as §1

GABPA = biological target: T3, GABPA (Homo sapiens, UniProt Q06546 1-454); conditions: protein: recombinant; tags: N-terminal GST; dsDNA, one strand shown
T3 sequence: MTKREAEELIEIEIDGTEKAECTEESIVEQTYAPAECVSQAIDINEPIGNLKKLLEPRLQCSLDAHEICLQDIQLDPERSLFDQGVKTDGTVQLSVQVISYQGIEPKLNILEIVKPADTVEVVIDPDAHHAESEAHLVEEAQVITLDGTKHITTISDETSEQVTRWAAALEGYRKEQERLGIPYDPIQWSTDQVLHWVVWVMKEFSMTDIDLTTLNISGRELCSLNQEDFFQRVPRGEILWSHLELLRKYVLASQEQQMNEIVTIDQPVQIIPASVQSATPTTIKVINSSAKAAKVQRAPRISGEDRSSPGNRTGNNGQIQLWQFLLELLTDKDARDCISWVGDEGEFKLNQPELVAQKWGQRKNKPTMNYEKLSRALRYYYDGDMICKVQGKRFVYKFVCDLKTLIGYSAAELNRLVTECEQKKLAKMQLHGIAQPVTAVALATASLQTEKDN
In short: as §1

ERG = biological target: T4, ERG (Homo sapiens, UniProt P11308 1-479); conditions: protein: recombinant; tags: N-terminal GST; dsDNA, one strand shown
T4 sequence: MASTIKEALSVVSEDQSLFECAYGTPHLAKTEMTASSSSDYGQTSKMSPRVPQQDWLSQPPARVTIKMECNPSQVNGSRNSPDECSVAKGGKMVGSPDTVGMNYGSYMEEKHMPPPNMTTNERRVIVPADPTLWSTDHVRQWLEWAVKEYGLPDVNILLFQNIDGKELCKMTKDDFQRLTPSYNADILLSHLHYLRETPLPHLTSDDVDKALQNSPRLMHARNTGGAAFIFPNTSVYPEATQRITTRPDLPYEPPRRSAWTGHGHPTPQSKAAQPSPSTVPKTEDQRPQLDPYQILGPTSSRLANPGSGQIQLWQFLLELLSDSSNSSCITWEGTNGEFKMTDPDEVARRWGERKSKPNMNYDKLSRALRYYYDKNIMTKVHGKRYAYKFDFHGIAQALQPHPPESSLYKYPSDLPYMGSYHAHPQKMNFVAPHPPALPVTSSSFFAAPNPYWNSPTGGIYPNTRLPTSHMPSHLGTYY
In short: as §1

ELF1 = ELF1 (Homo sapiens, UniProt P32519 1-619); conditions: protein: recombinant; tags: N-terminal GST; dsDNA, one strand shown
Sequence of ELF1 (P32519 whole entry): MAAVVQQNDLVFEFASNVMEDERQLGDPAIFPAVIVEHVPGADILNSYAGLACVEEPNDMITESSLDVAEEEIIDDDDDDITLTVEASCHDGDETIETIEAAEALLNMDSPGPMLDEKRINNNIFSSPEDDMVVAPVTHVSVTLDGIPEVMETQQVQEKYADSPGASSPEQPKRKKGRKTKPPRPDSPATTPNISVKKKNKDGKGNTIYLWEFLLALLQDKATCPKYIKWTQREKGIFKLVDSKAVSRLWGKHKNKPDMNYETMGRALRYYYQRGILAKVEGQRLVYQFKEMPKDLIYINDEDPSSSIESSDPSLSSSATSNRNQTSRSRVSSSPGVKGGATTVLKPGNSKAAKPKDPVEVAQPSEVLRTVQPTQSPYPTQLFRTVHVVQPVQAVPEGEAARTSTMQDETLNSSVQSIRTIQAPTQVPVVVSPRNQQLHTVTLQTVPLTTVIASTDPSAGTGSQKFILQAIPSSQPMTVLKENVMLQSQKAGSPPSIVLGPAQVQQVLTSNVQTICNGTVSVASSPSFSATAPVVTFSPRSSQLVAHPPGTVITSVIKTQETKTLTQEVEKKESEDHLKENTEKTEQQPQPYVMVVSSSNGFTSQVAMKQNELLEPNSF
In short: as §1

EHF = biological target: T5, EHF (Homo sapiens, UniProt Q9NZC4 1-300); conditions: protein: recombinant; tags: N-terminal GST; dsDNA, one strand shown
T5 sequence: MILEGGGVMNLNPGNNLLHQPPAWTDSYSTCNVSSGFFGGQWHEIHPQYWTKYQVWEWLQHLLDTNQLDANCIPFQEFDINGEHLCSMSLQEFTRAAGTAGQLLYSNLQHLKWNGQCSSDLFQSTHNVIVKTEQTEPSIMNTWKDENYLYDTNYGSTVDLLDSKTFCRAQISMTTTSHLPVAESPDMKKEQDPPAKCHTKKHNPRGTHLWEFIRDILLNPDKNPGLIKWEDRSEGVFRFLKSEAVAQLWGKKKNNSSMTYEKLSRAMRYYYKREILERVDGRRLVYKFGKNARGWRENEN
In short: as §1

SPI1 = SPI1 (Homo sapiens, UniProt P17947 1-270); conditions: protein: recombinant; tags: N-terminal GST; dsDNA, one strand shown
In short: as §1

SPIB = SPIB (Homo sapiens, UniProt Q01892 1-262); conditions: protein: recombinant; tags: N-terminal GST; dsDNA, one strand shown
Sequence of SPIB (Q01892 whole entry): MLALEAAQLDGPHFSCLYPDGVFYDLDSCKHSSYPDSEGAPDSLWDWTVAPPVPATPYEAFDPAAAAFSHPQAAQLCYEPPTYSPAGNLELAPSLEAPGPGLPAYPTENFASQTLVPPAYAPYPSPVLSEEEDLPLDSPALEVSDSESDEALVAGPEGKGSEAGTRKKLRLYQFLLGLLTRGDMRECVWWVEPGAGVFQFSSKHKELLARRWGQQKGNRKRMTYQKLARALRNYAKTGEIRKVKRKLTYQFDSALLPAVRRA
In short: as §1

ELK3 = biological target: T6, ELK3 (Homo sapiens, UniProt P41970 1-407); conditions: protein: recombinant; tags: N-terminal GST; dsDNA, one strand shown
T6 sequence: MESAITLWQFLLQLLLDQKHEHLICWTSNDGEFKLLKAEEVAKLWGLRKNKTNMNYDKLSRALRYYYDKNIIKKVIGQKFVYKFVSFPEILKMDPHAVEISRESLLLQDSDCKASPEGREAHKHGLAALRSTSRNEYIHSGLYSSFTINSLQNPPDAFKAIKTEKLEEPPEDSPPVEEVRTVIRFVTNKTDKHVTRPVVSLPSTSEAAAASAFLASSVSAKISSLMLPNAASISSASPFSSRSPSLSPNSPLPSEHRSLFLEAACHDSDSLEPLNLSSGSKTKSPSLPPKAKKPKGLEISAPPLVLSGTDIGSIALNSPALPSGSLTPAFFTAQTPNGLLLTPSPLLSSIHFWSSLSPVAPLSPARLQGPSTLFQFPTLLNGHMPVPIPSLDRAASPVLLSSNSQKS
In short: as §1

FEV = biological target: T7, FEV (Homo sapiens, UniProt Q99581 1-238); conditions: protein: recombinant; tags: N-terminal GST; dsDNA, one strand shown
T7 sequence: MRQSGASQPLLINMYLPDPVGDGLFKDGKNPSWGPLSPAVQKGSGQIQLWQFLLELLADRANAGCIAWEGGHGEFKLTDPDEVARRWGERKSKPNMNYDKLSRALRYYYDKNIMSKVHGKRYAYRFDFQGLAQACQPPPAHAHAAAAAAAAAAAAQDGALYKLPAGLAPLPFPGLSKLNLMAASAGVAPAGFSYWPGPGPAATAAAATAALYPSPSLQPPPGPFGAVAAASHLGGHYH
In short: as §1

ETV5 = ETV5 (Homo sapiens, UniProt P41161 1-510); conditions: protein: recombinant; tags: N-terminal GST; dsDNA, one strand shown
Sequence of ETV5 (P41161 whole entry): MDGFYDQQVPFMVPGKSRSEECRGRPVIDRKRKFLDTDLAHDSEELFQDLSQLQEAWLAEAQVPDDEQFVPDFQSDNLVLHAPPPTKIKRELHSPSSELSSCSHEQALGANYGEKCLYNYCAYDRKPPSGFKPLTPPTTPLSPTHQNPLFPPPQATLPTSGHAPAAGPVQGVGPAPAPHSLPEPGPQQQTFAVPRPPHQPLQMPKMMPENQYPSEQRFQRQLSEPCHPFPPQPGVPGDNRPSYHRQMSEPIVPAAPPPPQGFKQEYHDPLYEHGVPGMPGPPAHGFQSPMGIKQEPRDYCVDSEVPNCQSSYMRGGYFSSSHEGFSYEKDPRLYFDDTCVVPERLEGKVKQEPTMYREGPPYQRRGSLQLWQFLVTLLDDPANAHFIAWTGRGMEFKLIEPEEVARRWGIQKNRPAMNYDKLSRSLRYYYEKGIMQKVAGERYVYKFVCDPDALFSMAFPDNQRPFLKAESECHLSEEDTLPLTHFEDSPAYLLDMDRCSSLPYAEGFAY
In short: as §1

HSF1 = HSF1 (Homo sapiens, UniProt Q00613 1-529); conditions: protein: recombinant; tags: N-terminal GST; chain copies: 3; dsDNA, one strand shown
Sequence of HSF1 (Q00613 whole entry): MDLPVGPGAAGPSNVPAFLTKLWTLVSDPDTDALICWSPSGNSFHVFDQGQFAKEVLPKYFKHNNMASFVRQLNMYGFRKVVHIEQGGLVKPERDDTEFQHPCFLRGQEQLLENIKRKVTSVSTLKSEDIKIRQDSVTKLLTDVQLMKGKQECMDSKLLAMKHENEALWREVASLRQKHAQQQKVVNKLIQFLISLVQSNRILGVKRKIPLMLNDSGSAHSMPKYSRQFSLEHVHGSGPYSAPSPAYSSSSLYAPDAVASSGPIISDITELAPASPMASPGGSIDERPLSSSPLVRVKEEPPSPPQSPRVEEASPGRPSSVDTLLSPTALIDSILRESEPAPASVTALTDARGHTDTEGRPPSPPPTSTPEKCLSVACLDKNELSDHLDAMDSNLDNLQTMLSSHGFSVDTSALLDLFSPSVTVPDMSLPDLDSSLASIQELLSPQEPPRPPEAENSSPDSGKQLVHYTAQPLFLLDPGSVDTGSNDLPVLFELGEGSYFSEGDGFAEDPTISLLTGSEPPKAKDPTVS
In short: as §1

SPIC = biological target: T8, SPIC (Homo sapiens, UniProt Q8N5J4 1-248); conditions: protein: recombinant; tags: N-terminal GST; dsDNA, one strand shown
T8 sequence: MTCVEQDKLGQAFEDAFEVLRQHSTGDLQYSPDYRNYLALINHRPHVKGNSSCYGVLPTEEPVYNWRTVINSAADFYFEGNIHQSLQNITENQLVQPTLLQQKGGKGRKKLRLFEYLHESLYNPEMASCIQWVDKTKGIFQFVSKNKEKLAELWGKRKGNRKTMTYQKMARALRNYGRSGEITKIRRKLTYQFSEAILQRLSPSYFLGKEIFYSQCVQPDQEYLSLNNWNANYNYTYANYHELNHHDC
In short: as §1

ELF4 = ELF4 (Homo sapiens, UniProt Q99607 1-663); conditions: protein: recombinant; tags: N-terminal GST; dsDNA, one strand shown
Sequence of ELF4 (Q99607 whole entry): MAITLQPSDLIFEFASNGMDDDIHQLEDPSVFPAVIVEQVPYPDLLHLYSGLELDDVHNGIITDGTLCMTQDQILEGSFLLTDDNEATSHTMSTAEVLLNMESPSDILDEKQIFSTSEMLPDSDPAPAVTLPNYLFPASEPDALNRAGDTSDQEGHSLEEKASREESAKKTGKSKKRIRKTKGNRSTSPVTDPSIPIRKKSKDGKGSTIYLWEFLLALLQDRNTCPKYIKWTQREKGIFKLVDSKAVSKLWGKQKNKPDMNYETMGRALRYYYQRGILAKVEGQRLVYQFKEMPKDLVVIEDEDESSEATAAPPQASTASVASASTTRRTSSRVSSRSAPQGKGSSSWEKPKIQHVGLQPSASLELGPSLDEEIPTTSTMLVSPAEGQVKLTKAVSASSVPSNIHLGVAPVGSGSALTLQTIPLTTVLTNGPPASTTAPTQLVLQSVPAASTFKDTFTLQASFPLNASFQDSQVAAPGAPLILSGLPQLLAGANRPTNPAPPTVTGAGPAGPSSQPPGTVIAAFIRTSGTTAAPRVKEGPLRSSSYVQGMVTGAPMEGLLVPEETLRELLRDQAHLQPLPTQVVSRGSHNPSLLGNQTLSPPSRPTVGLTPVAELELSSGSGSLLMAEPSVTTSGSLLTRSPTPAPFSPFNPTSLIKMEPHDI
In short: as §1

ELK4 = biological target: T9, ELK4 (Homo sapiens, UniProt P28324-2 1-405); conditions: protein: recombinant; tags: N-terminal GST; dsDNA, one strand shown
T9 sequence: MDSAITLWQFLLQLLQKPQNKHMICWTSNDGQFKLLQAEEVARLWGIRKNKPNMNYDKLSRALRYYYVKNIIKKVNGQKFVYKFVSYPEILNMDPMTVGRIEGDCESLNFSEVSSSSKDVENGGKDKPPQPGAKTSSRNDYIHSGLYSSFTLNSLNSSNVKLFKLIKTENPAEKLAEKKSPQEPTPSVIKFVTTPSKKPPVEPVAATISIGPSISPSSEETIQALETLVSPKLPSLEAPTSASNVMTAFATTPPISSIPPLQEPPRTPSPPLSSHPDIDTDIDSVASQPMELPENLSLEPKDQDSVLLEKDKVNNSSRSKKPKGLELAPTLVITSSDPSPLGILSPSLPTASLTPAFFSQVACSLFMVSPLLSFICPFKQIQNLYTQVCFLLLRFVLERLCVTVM
In short: as §1

ETV2 = biological target: T10, ETV2 (Homo sapiens, UniProt O00321 1-342); conditions: protein: recombinant; tags: N-terminal GST; dsDNA, one strand shown
T10 sequence: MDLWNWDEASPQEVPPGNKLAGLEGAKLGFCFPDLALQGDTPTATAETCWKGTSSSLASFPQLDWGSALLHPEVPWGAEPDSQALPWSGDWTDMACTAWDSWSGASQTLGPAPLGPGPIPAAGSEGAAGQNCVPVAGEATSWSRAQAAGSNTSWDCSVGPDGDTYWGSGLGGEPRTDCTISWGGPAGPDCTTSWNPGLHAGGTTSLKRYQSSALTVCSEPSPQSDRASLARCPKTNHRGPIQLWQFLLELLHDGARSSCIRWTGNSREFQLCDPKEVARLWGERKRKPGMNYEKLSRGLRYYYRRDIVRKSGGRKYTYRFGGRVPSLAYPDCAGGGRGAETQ
In short: as §1

ELF3 = biological target: T11, ELF3 (Homo sapiens, UniProt P78545 1-371); conditions: protein: recombinant; tags: N-terminal GST; dsDNA, one strand shown
T11 sequence: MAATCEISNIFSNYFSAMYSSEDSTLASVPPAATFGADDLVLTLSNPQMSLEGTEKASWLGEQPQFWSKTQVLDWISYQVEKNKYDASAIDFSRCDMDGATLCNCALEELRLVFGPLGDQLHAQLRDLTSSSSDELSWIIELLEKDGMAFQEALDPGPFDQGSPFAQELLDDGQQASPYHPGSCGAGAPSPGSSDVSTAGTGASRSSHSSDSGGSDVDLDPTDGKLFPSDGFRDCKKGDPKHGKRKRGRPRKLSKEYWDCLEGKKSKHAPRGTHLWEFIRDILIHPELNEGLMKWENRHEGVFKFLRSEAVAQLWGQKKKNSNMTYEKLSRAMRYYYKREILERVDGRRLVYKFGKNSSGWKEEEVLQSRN
In short: as §1

CRX = CRX (Homo sapiens, UniProt O43186 1-299); conditions: protein: recombinant; tags: N-terminal GST; dsDNA, one strand shown
Sequence of CRX (O43186 whole entry): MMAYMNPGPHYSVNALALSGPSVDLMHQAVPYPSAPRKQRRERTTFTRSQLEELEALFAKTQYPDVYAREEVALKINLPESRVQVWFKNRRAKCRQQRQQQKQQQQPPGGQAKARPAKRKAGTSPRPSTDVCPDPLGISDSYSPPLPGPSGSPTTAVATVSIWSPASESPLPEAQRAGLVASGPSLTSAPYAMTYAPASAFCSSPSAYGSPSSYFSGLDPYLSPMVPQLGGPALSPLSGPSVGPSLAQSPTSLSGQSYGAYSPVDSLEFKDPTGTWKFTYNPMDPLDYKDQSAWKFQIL
In short: as §1

ETV1 = ETV1 (Homo sapiens, UniProt P50549 1-477); conditions: protein: recombinant; tags: N-terminal GST; dsDNA, one strand shown
Sequence of ETV1 (P50549 whole entry): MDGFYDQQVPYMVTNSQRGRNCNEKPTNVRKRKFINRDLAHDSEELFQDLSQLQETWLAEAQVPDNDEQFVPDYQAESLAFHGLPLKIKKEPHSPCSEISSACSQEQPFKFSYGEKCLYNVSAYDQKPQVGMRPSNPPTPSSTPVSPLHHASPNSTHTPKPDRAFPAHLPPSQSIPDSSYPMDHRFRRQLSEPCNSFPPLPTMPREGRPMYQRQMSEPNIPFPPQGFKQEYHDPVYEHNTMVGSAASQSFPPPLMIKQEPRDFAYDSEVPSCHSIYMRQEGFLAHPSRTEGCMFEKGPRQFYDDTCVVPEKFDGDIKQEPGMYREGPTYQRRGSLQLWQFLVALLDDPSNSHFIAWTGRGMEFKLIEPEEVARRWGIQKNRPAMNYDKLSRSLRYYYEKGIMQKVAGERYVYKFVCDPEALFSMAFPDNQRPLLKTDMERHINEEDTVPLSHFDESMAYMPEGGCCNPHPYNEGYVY
In short: as §1

TTGCGG
binding signal (FLI1): 1.37 fold enrichment (6-mer frequency, TF over GST control)
binding signal (ELK1): 1.14 fold enrichment (6-mer frequency, TF over GST control)
binding signal (GABPA): 1.21 fold enrichment (6-mer frequency, TF over GST control)
binding signal (ERG): 1.28 fold enrichment (6-mer frequency, TF over GST control)
binding signal (ELF1): 1.38 fold enrichment (6-mer frequency, TF over GST control)
binding signal (EHF): 1.3 fold enrichment (6-mer frequency, TF over GST control)
binding signal (SPI1): 1.61 fold enrichment (6-mer frequency, TF over GST control)
binding signal (SPIB): 1.2 fold enrichment (6-mer frequency, TF over GST control)
binding signal (ELK3): 1.26 fold enrichment (6-mer frequency, TF over GST control)
binding signal (FEV): 1.19 fold enrichment (6-mer frequency, TF over GST control)
binding signal (ETV5): 1.36 fold enrichment (6-mer frequency, TF over GST control)
binding signal (HSF1): 1.04 fold enrichment (6-mer frequency, TF over GST control)
binding signal (SPIC): 1.47 fold enrichment (6-mer frequency, TF over GST control)
binding signal (ELF4): 1.3 fold enrichment (6-mer frequency, TF over GST control)
binding signal (ELK4): 1.2 fold enrichment (6-mer frequency, TF over GST control)
binding signal (ETV2): 1.31 fold enrichment (6-mer frequency, TF over GST control)
binding signal (ELF3): 1.42 fold enrichment (6-mer frequency, TF over GST control)
binding signal (CRX): 1.05 fold enrichment (6-mer frequency, TF over GST control)
binding signal (ETV1): 1.27 fold enrichment (6-mer frequency, TF over GST control)
